Among the data in PubChem BioAssay are z-score and composite z-score values, retold here.

Assay [1] can be described thus: E. coli DRC41 culture turbidity changes, primary screen, E. coli filamentation inducer project, strain DRC41, OD650, 48 h (AID 1152).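 Further: E. coli MC1000 strain DRC41 lacking acrAB efflux pump and sulA.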 The settings on record: E. coli DRC41 (acrAB sulA), higher = more signal, called active from +8 up or from −8 down.
The nature of assay [2]: small-molecule binders of probe aLefty1, primary screen, biochemical, small-molecule microarray, 635/667 nm fluorescence (AID 1153).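 Further: score merges spot fluorescence with signal-to-noise ratio from the scanned slide images.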 As to conditions: higher = more signal.
Assay [3] in a line: PSAC antagonists in infected red cells, primary screen, cell-based, P. falciparum Indochina, OD700, 1 h (AID 1154). As to conditions: P. falciparum Indochina infected RBC osmotic lysis, higher = more signal, called active from +8 up or from −8 down.
Assay [4] can be described thus: PSAC antagonists in infected red cells, primary screen, cell-based, P. falciparum Indochina, OD700, 2 h (AID 1155).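 Further: lysis reports solute entry through the parasite surface anion channel PSAC; channel blockers reduce lysis of infected cells.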 The settings on record: P. falciparum Indochina infected erythrocytes, osmotic lysis OD700; higher = more signal, called active from +8 up or from −8 down.
Assay [5] can be described thus: osmotic lysis modulators in infected erythrocytes, primary screen, PSAC antagonist project, cell-based, P. falciparum Indochina, OD700, 3 h (AID 1156). The settings on record: higher = more signal, called active from +8 up or from −8 down.
The nature of assay [6]: PSAC antagonists in infected red cells, primary screen, cell-based, P. falciparum Indochina, OD700, 18 h (AID 1157). As to conditions: P. falciparum Indochina infected erythrocytes, osmotic lysis OD700, 18 h; higher = more signal, called active from +8 up or from −8 down.
A short description of assay [7]: modulators of S6 phosphorylation in cells, primary screen, cell-based, A549, cytoblot, luminescence, serum-stimulated (AID 1158).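 Further: serum-stimulated A549 lung adenocarcinoma cells; signal is phosphorylated S6 detected by cytoblot immunostaining with HRP secondary.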 The settings on record: A549 phospho-S6 cytoblot, 5 h, higher = more signal.
The target of assay [8] is NADPH oxidase 2 (Homo sapiens) (UniProt P04839). As to the kind of experiment: NOX2-dependent H2O2 signal modulators, primary screen, NOX inhibitor project, cell-based, HEK293-NOX2, PMA-stimulated, Amplex Red fluorescence (AID 1159). Further: test concentration not given here. The settings on record: 45 min, higher = more signal, called active from +8 up or from −8 down.
Chain of NADPH oxidase 2 (Homo sapiens) (P04839 whole entry, looked up): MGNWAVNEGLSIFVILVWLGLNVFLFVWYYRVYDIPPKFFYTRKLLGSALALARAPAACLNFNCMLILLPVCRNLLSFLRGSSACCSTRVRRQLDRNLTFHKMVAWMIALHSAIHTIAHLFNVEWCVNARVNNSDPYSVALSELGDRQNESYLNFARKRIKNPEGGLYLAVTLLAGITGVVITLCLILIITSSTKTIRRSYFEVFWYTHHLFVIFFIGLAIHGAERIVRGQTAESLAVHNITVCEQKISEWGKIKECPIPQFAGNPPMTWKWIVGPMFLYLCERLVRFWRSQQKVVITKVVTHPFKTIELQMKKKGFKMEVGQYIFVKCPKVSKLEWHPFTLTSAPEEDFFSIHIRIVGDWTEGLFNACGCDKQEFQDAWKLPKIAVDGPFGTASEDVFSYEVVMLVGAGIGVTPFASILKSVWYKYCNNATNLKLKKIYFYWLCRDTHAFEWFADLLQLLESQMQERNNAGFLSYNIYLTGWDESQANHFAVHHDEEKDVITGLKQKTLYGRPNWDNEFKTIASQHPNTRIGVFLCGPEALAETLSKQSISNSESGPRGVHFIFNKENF
Assay [9] deals with NADPH oxidase 4 (Homo sapiens) (UniProt Q9NPH5). As to the kind of experiment: NOX4-dependent H2O2 signal modulators, primary screen, NOX inhibitor project, cell-based, HEK293-NOX4, tetracycline-induced, Amplex Red fluorescence (AID 1160). The settings on record: 45 min, higher = more signal, called active from +8 up or from −8 down.
Chain of NADPH oxidase 4 (Homo sapiens) (Q9NPH5 whole entry, looked up): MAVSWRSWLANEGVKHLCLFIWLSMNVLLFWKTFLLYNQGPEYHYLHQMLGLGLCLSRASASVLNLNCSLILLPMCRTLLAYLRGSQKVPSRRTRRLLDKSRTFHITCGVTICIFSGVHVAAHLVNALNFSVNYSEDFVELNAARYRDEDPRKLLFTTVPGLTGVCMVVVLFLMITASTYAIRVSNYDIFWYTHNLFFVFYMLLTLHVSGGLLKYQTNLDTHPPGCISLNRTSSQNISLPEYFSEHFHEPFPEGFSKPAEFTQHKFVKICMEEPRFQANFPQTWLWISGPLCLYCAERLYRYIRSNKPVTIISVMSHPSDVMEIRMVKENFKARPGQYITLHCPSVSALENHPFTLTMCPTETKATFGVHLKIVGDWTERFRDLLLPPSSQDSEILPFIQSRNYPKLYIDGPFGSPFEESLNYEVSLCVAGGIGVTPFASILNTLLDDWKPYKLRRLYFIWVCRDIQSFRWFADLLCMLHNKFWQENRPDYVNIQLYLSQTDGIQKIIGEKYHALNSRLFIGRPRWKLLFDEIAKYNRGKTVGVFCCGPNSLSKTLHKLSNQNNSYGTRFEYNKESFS
In assay [10] the target is NADPH oxidase 5 (Homo sapiens) (UniProt Q96PH1). As to the kind of experiment: NOX5-dependent H2O2 signal modulators, primary screen, NOX inhibitor project, cell-based, HEK293-NOX5, Amplex Red fluorescence (AID 1161). As to conditions: HEK293-NOX5, ionomycin, 45 min, higher = more signal.
Chain of NADPH oxidase 5 (Homo sapiens) (Q96PH1 whole entry, looked up): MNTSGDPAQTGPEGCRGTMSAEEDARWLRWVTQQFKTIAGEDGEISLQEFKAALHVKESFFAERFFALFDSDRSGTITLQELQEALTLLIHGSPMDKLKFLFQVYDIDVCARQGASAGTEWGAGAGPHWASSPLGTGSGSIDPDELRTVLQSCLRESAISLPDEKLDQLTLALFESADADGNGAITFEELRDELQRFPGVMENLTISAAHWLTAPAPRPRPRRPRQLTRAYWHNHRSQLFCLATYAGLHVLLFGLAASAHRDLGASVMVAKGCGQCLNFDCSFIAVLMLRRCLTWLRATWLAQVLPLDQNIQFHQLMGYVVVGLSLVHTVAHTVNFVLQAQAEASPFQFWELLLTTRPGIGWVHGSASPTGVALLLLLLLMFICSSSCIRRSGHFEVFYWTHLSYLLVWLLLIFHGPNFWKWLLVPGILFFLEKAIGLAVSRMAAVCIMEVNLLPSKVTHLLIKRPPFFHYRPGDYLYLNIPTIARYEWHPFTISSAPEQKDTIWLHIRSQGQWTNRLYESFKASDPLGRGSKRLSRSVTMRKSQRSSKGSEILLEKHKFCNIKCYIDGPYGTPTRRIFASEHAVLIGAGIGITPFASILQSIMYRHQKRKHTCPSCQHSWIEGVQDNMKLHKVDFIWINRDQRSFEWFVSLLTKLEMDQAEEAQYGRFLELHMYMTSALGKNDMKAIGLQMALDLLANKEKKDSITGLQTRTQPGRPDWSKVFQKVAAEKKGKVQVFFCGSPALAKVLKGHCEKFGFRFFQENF
Assay [11] is described as follows: A549 cell viability effects, profiling panel, calcein-AM fluorescence, 48 h, basal (AID 1162). Further: test concentration not given here. As to conditions: higher = more signal.
Assay [12] can be described thus: adipocyte viability effects, profiling panel, cell-based, 3T3-L1 adipocytes, calcein-AM fluorescence, 48 h, basal (AID 1163). Further: test concentration not given here. The settings on record: 3T3-L1 adipocytes viability, higher = more signal.
Assay [13] can be described thus: HepG2 cell viability effects, profiling panel, calcein-AM fluorescence, 48 h, basal (AID 1164). Further: test concentration not given here. As to conditions: higher = more signal.
Assay [14] in a line: MM1S cell viability effects, profiling panel, calcein-AM fluorescence, 48 h, basal (AID 1165).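 Further: viability of MM1S multiple myeloma cells under basal unstimulated conditions; test concentration not given here.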 The settings on record: higher = more signal.
Assay [15] can be described thus: basal RPMI8226 viability, no added stimulus, profiling panel, cell-based, calcein-AM fluorescence, 48 h, PK04 Diversity Set (AID 1166).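 Further: cells grown under basal conditions without added stimulus; test concentration not given here.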 The settings on record: RPMI8226 myeloma viability, higher = more signal.
A short description of assay [16]: basal HepG2 mitochondrial membrane potential changes, profiling panel, cell-based, JC-1 fluorescence, 24 h, 100 nL compound (AID 1167). Further: test concentration not given here. As to conditions: higher = more signal.
Assay [17] in a line: basal 3T3-L1 adipocyte mitochondrial potential changes, profiling panel, cell-based, JC-1 fluorescence, 3T3-L1 adipocytes, 24 h, 100 nL compound (AID 1168). Further: test concentration not given here. As to conditions: JC-1 mitochondrial fluorescence, higher = more signal, called active from +8 up or from −8 down.
Assay [18] in a line: basal RPMI8226 mitochondrial membrane potential changes, profiling panel, cell-based, JC-1 fluorescence, 24 h, 100 nL compound (AID 1169). Further: test concentration not given here. As to conditions: RPMI8226 myeloma, JC-1 mitochondrial potential fluorescence, higher = more signal.
Assay [19] can be described thus: basal MM1S mitochondrial membrane potential changes, profiling panel, cell-based, JC-1 fluorescence, 24 h, 100 nL compound (AID 1170). Further: test concentration not given here. The settings on record: higher = more signal.
Assay [20] can be described thus: A549 lung cancer cell viability effects, profiling panel, resazurin fluorescence, 24 h, PK04 Diversity Set (AID 1171). Further: test concentration not given here. As to conditions: higher = more signal, called active from +8 up or from −8 down. In general terms: The colour change of resazurin is a common sign of viable cells or microbes.

Activity calls are given as the source filed them.

Consider `O=C/C=C/c1ccc(Cl)cc1`, for which the z-score is 0.73 (inactive) in assay [1]; -0.406 (inactive) in assay [3]; -2.04 (inactive) in assay [4]; -0.316 (inactive) in assay [5]; -2.54 (inactive) in [6]; 0.617 in [7]. The z-score in assay [8] was -0.506 (inactive); in assay [9], -0.869 (inactive); in assay [10], 1.44; in assay [11] it was 1.04; in [12] it was -0.0776; in assay [13] it was 0.265. Moreover, the z-score was -3.17 in assay [14]; 0.45 in [15]; 1.32 in assay [16]; -0.34 (inactive) in [17]; -0.762 in assay [18]; -1.25 in [19]. In addition, in assay [20], the z-score is -0.835 (inactive). For the same compound, the composite z-score in assay [2] is -0.0885.

With `COC(=O)C(CC#Cc1ccc2c(c1)[C@]1(C(=O)N2)[C@H](c2ccc(OCCO)cc2)N2[C@H](c3ccccc3)[C@H](c3ccccc3)OC(=O)[C@H]2[C@@H]1C(=O)NC[C@H](O)c1ccccc1)C(=O)OC`, the z-score in assay [1] is 1.57 (inactive); in assay [3] it was 2.5 (inactive); in [4], 1.14 (inactive); in assay [5] it was 0.829 (inactive); in assay [6], 0.664 (inactive); in assay [7] it was 0.219. Moreover, the z-score in assay [8] was 2.1 (inactive); in assay [9], 1.2 (inactive); in assay [10] it was 0.489; in assay [11], 0.876; in assay [12], 1.04; in [13], 1.31. Further, the z-score in [14] is -1.67; in assay [15] it was -1.2; in [16], -1.13; in assay [17], 0.833 (inactive); in [18], -1.29; in assay [19] it was -1.35. Moreover, in [20], the z-score is 0.795 (inactive). In addition, the composite z-score in assay [2] was 0.0903.

For the compound `COCCOC(=O)N1C(=O)[C@@]2(c3ccccc31)[C@H](c1ccc(O)cc1)N1[C@H](c3ccccc3)[C@H](c3ccccc3)OC(=O)[C@H]1[C@@H]2C(=O)N1CCc2cc(OC)c(OC)cc2C1`, the z-score in assay [1] was 0.682 (inactive); in [3], 0.428 (inactive); in assay [4] it was -0.261 (inactive); in [5], 0.0172 (inactive); in assay [6], -1 (inactive); in assay [7], 1.55. The z-score was 0.343 (inactive) in [8]; 0.594 (inactive) in assay [9]; 1.95 in [10]; 0.823 in assay [11]; 0.748 in assay [12]; 2.31 in assay [13]. In addition, the z-score was 0.448 in assay [14]; -0.368 in [15]; 0.893 in [16]; 2.9 (inactive) in assay [17]; 0.228 in [18]; 0.296 in assay [19]. The z-score in [20] was -0.275 (inactive). Also, the composite z-score in assay [2] is -0.181.

`C=CCC(OC(C)=O)[C@@H]1[C@@H](N(Cc2ccc(-c3cccc(C(F)(F)F)c3)o2)C(=O)c2ccc(C)cc2)c2cc(OCCCO)ccc2N1C(=O)c1ccc(-c2ccccc2)cc1` (stereo not given in full): the z-score in assay [1] is 1.35 (inactive); in assay [3] it was 1.93 (inactive); in assay [4], 0.705 (inactive); in [5], -0.0802 (inactive); in [6], -0.0352 (inactive); in assay [7], -0.047. Also, the z-score in assay [8] is -3.28 (inactive); in assay [9] it was 0.822 (inactive); in assay [10] it was 2.25; in assay [11], 1.18; in [12], 0.345; in [13], 1.65. In addition, the z-score in assay [14] is 1.02; in [15] it was 0.657; in assay [16], 3.89; in [17], -1.29 (inactive); in [18] it was 0.866; in assay [19], 0.112. Besides, the z-score in assay [20] was -0.0211 (inactive). In assay [2], this compound registered a composite z-score of -0.0464.
